The assay concerns P. falciparum stage V gametocytes. The arrangement: BacTiter-Glo ATP luminescence viability of purified stage V gametocytes in 384-well plates, per cent inhibition versus DMSO. As to conditions: 48 h, 5 µM, inhibitor.

From PMC4552634, “A New Set of Chemical Starting Points with Plasmodium falciparum Transmission-Blocking Potential for Antimalarial Drug Discovery” (PLoS ONE, 2015) come the findings set out here.

Like-named read-outs stand apart in the source and are kept apart here. Hit rate of the full screen: of about 13,000 compounds, about 3,200 (25%) showed an effect of 50% or more. The list shows a part of the results.

What is called % Inhibition is the relative decrease from the control value, in per cent.

With `Fc1ccc(CNc2ncc(-c3ccsc3)c(-c3nccs3)n2)cc1` [TCMDC-125372], the “% Inhibition” value was determined as 57.46%.

As to `COc1cc2ccccc2c(CNCCCCCCNCc2c(OC)c(OC)cc3ccccc23)c1OC` [TCMDC-137795], the “% Inhibition” value was 103.3%. `CCc1nc2nc(C)cc(Nc3ccc(F)c(Cl)c3)n2n1` [TCMDC-124770]: the “% Inhibition” value was found to be 1.315%.

Consider `Cc1cc(N2CCC(C)CC2)nc2cc(O)ccc12` [TCMDC-124413], for which the “% Inhibition” value came out at -4.047%. For `Cc1onc(-c2ccccc2)c1C(=O)Nc1nc(-c2ccccn2)nc2ccsc12` [TCMDC-135272], the “% Inhibition” value is -61.64%. Same read-out and setting: the figure for `Cc1cccc2[nH]c(-c3cccc(-c4ccc(NC(=O)C(=O)c5cccn5C)cc4)c3)nc12` [TCMDC-136909] is 70.67%; for `CCC1=C(C[C@H]2NCCc3cc(OC)c(OC)cc32)C[C@H]2c3cc(OC)c(OC)cc3CCN2C1` [TCMDC-131825] it is 95.62%; for `COc1ccc2ncc(F)c(CCN3CCC(CNC(=O)C(=O)c4c[nH]c5ccccc45)CC3)c2n1` [TCMDC-135874] it is 3.215%. Take `CCc1cc(=O)[nH]c(-n2nc(C)cc2NC(=O)CC(c2ccccc2)c2ccccc2)n1` [TCMDC-124942]: the “% Inhibition” value is recorded as 38.89%.

Turning to `O=C(Nc1cccc(OC2CCN(Cc3ccc(F)cc3)CC2)c1)c1ccc(C(F)(F)F)cc1` [TCMDC-133734], the “% Inhibition” value was -18.45%.

As to `CC1CCN(Cc2ccc(NC(=O)c3cc4ccc5cccnc5c4[nH]3)cc2)CC1` [TCMDC-125282], the “% Inhibition” value is given as -44.42%. For the compound `Cc1cc(N(CCO)CCCN2CCCCC2)nc(Nc2ccc(Cl)cc2)n1` [TCMDC-137444], the “% Inhibition” value is recorded as 33.27%. Regarding `CC(C)c1cc2c(ccc3nc(N)nc(N)c32)[nH]1` [TCMDC-137847], the “% Inhibition” value amounted to 19.02%. As to `CS(=O)(=O)Nc1ccc2[nH]cc(C3CC4CCC(C3)N4CC3CCC(NC(=O)/C=C/c4ccc(Cl)c(Cl)c4)CC3)c2c1` (stereo not drawn) [TCMDC-139807], the “% Inhibition” value came out at 14.27%.

For `O=C(/C=C/c1ccccc1Cl)NC1CCC(CN2C3CCC2CC(c2c[nH]c4ccccc24)C3)CC1` (stereo not drawn) [TCMDC-139931], the “% Inhibition” value is listed as 92.87%. As for `COc1ccc(Nc2nccc(NCCNC(=O)Nc3ccccc3F)n2)cc1` [TCMDC-133645], the “% Inhibition” value is reported as -48.4%. Turning to `CCC(CC)OC(=O)C(C)c1cccc(C(=O)c2ccccc2)c1` (stereo not drawn) [TCMDC-138666], the “% Inhibition” value was -7.418%. Regarding `Cc1[nH]c(C)c(-c2ccc(-c3ccc(F)cc3)nc2)c(=O)c1Br` [TCMDC-135925], the “% Inhibition” value is recorded as 64.89%.

In the case of `Cc1nc(-c2cccc(C(F)(F)F)c2)n2nc(Nc3ccc(OCCN4CCCC4)cc3)ncc12` [TCMDC-138911], the “% Inhibition” value is 108.6%. With `O=C(NCCN1CCCC1)N1CCCN(c2ncnc3cc(-c4ccc(Cl)cc4)sc23)CC1` [TCMDC-134394], the “% Inhibition” value is -0.6581%. On to `Nc1c(Cl)cc(C(O)CNCCCCCCOCCc2ccc(CO)s2)cc1Cl` (stereo not drawn) [TCMDC-132092], for which the “% Inhibition” value was 55.37%. Still for that read-out and setting: the figure for `CCNc1cc(C(=O)N[C@@H](Cc2ccccc2)[C@H](O)CNCCCc2ccc(OC)cc2)cc(N2CCCC2=O)c1` [TCMDC-141685] is 6.049%; for `Cc1cc(NCCc2ccccc2)nc(/N=C(\N)Nc2cccc([N+](=O)[O-])c2)n1` [TCMDC-138371] it is 3.581%; for `CCC(=O)c1cc(C(=O)NCCc2cccc(OC)c2)ccc1OC` [TCMDC-140139] it is 9.268%. On to `COc1cc2sc(=NC(=O)c3cccc([N+](=O)[O-])c3)n(C)c2cc1OC` [TCMDC-123526], for which the “% Inhibition” value is on record as 16.54%. The same measure, in the same setting: the figure for `COc1ccc(CCNCc2ccc3nc(N)cc(C)c3c2)cc1` [TCMDC-138093] is 96.45%. Regarding `COc1ccc2ncc(F)c(C(O)CN3CCC(NCc4ccc5c(n4)NC(=O)CO5)CC3)c2c1` (stereo not drawn) [TCMDC-135530], the “% Inhibition” value (% Inhibition) came to 22.05%. For `CCN1CCC(NCc2ccc(-c3ccc(Cl)cc3)cc2)CC1` [TCMDC-141354], the “% Inhibition” value is given as 41.97%. `CC(CCc1ccccc1)NCC(O)c1cccc([N+](=O)[O-])c1` (stereo not drawn) [TCMDC-125728]: the “% Inhibition” value was found to be -0.1444%. Turning to `CN(Cc1ccc(-c2ccc(C(F)(F)F)cc2)cc1)C(=O)Cn1c(CCc2cccc(F)c2F)cc(=O)c2ccc(OCCCN3CCCCC3)cc21` [TCMDC-141377], the “% Inhibition” value came to 112.1%. On the same count and under the same terms, the figure for `c1ccc2c(CNc3nc(NCC4CCCCC4)nc4nc[nH]c34)cccc2c1` [TCMDC-131860] is -36.72%; for `CCn1c(-c2nonc2N)nc2c(-c3ccccc3)ncc(OCCCCNCCc3ncc[nH]3)c21` [TCMDC-136000] it is 104.7%; for `COc1cc2c(cc1S(=O)(=O)c1ccc(OCc3ccc(Cl)cc3)cc1)CCN(Cc1ccc(NC(C)=O)s1)CC2` [TCMDC-132326] it is -7.841%. On the same count and under the same terms, the same measure for `CN(C)CCCc1cc(NC(=O)Nc2cccc(Cl)c2Cl)ccc1I` [TCMDC-139132]: -49.28%; for `O=C(NC1CCN(CC2(c3ccc(Cl)cc3)CCCCC2)CC1)c1ccn[nH]1` [TCMDC-124828]: 65.33%; for `Cc1ccc(NC(=O)NC2CCN(c3ccnc4cc(Cl)ccc34)CC2)cc1` [TCMDC-133571]: -34.41%. Turning to `O=C(Cc1ccc(NC(=O)c2ccc(O)c(-c3ccc(Cl)c(Cl)c3)c2)cc1)NCCc1ccc(Cl)c(Cl)c1` [TCMDC-140873], the “% Inhibition” value is recorded as 3.533%. As for `CC(C)(Oc1c(C2CCN(CCCCNC(=O)c3ccc(-c4ccc(C#N)cc4)cc3)CC2)ccc2c1CCCC2)C(N)=O` [TCMDC-134828], the “% Inhibition” value was 39.17%.

As for `O=C(NCc1cccc(C(F)(F)F)c1)C1CCCN(C(=O)c2ccc(O)c(-c3ccc(Cl)c(Cl)c3)c2)C1` (stereo not drawn) [TCMDC-140885], the “% Inhibition” value is recorded as 20.85%.

Turning to `O=C(c1ccc(-c2ccc(Cl)cc2)o1)N1CCc2cc3nccc(N4CCN5CCC[C@H]5C4)c3cc21` [TCMDC-140116], the “% Inhibition” value is 93.89%. `O=C(Nc1cccc(-c2cccc(-c3nc4ccc(C(F)(F)F)cc4[nH]3)c2)c1)c1ccc(=O)[nH]n1` [TCMDC-137031]: the “% Inhibition” value is on record as -1.351%. Regarding `O=C(N[C@@H](CC1CCCCC1)C(=O)NCCN1CCCC1)c1ccc(O)c(-c2ccc(Cl)c(Cl)c2)c1` [TCMDC-140830], the “% Inhibition” value was 4.598%. For `Cc1cccc(NC(=O)Nc2ccc(I)c(OCCN(C)C)c2)c1C` [TCMDC-139124], the “% Inhibition” value stood at -5.088%. The same measure, in the same setting: the same measure for `COc1cc(C=CC(=O)N2CCC(CN3CCC(c4c[nH]c5ccccc45)CC3)CC2)cc(OC)c1` [TCMDC-139945]: -6.368%. In the case of `Fc1ccc(NC(=S)NN=Cc2ccccn2)cc1` [TCMDC-125521], the “% Inhibition” value was 108.6%.
